Active and inactive are the calls of the source. How the source made its calls: active means hit-call score of the fitted dose curve at least 0.9, where 1 is the maximum; inactive means score below 0.9.
Read-out: C-C motif chemokine 2 (Homo sapiens) (UniProt P13500)
Assay: BSK_KF3CT_MCP1: BioMAP Diversity Plus: KF3CT Assay for Monocyte Chemoattractant Protein 1 (MCP1/CCL2) Biomarker Activity (AID 2283073)
Conditions: primary human keratinocytes with fibroblasts; actives raise or lower the signal
Outline: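 ELISA readout of MCP-1 after 24 h chemical dosing of a human skin primary co-culture of keratinocytes and foreskin fibroblasts. Activity was fitted in both directions against DMSO.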

| Structure (SMILES) | outcome | AC50 |
| --- | --- | --- |
| Clc1ccccc1Cl | inactive |  |
| O=Cc1ccco1 | inactive |  |
| Oc1ccc2ccc3cccc4ccc1c2c34 | inactive |  |
| Nc1ccc([N+](=O)[O-])cc1 | inactive |  |
| CC(C)(O)c1cnn2c(-c3ccc(F)c(-c4c(F)cccc4C#N)c3)cnc2n1 | inactive |  |
| N#CC(Br)(Br)C(N)=O | inactive |  |
| CCCCOC(=O)c1ccccc1C(=O)OCc1ccccc1 | inactive |  |
| COP(=S)(OC)SCN1C(=O)c2ccccc2C1=O | inactive |  |
| C1=Cc2cccc3cccc1c23 | inactive |  |
| C[C@]12C=CC3=C4CCC(=O)C=C4CC[C@H]3[C@@H]1CC[C@@H]2O | inactive |  |
| CC(C)N(Cc1ccccc1)C(=O)C(C)(C)C | inactive |  |
| O=[N+]([O-])C(Br)(CO)CO | inactive |  |
| O=C(Oc1ccc(Br)cc1)N1CCN2CCC1CC2 | inactive |  |
| CC(C)COC(=O)c1ccccc1C(=O)OCC(C)C | inactive |  |
| Cc1ccc(N)c(N)c1 | inactive |  |
| OCCCBr | inactive |  |
| CCN(CC)N=O | inactive |  |
| C[N+](C)(C)CC1CO1 (centres undefined) | inactive |  |
| Cc1cccc(N)c1N | inactive |  |
| COC(=O)c1ccccc1N | inactive |  |
| ClC1=C(Cl)C2(Cl)C3C(Cl)C=CC3C1(Cl)C2(Cl)Cl (centres undefined) |  | 14.6 µM (active) |
| Clc1ccc(Cl)c(Cl)c1 | inactive |  |
| ClCCOCCCl | inactive |  |
| c1ccc2c(c1)oc1ccccc12 | inactive |  |
| Nc1ccc(Cc2ccc(N)cc2)cc1 | inactive |  |
| CN(C)C(=O)Nc1ccc(Cl)cc1 | inactive |  |
| ClC1=C(Cl)[C@]2(Cl)[C@H]3[C@H]([C@@H]4C=C[C@H]3C4)[C@@]1(Cl)C2(Cl)Cl |  | 22.3 µM (active) |
| O=C(O)C1C2CCC(O2)C1C(=O)O (centres undefined) | inactive |  |

Read-out: Matrix Metallopeptidase 9 (MMP9), MMP9 (gene 4318)
Assay: BSK_KF3CT_MMP9: BioMAP Diversity Plus: KF3CT Assay for Matrix Metallopeptidase 9 (MMP9) Biomarker Activity (AID 2283074);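 on AC50: MMP9 protein level quantified by ELISA in the co-culture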
Conditions: primary human keratinocytes with fibroblasts; actives raise or lower the signal
Outline: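 Human keratinocyte/foreskin fibroblast co-culture; compound added; 24 h; MMP-9 by ELISA; bidirectional fit vs DMSO baseline.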

| Structure (SMILES) | outcome | AC50 |
| --- | --- | --- |
| Clc1ccccc1Cl | inactive |  |
| O=Cc1ccco1 | inactive |  |
| Oc1ccc2ccc3cccc4ccc1c2c34 |  | 15.3 µM (active) |
| Nc1ccc([N+](=O)[O-])cc1 | inactive |  |
| CC(C)(O)c1cnn2c(-c3ccc(F)c(-c4c(F)cccc4C#N)c3)cnc2n1 |  | 34.6 µM (active) |
| N#CC(Br)(Br)C(N)=O | inactive |  |
| CCCCOC(=O)c1ccccc1C(=O)OCc1ccccc1 | inactive |  |
| COP(=S)(OC)SCN1C(=O)c2ccccc2C1=O | inactive |  |
| C1=Cc2cccc3cccc1c23 | inactive |  |
| C[C@]12C=CC3=C4CCC(=O)C=C4CC[C@H]3[C@@H]1CC[C@@H]2O | inactive |  |
| CC(C)N(Cc1ccccc1)C(=O)C(C)(C)C | inactive |  |
| O=[N+]([O-])C(Br)(CO)CO |  | 34.4 µM (active) |
| O=C(Oc1ccc(Br)cc1)N1CCN2CCC1CC2 | inactive |  |
| CC(C)COC(=O)c1ccccc1C(=O)OCC(C)C | inactive |  |
| Cc1ccc(N)c(N)c1 |  | 9.74 µM (active) |
| OCCCBr | inactive |  |
| CCN(CC)N=O | inactive |  |
| C[N+](C)(C)CC1CO1 (centres undefined) | inactive |  |
| Cc1cccc(N)c1N | inactive |  |
| COC(=O)c1ccccc1N | inactive |  |
| ClC1=C(Cl)C2(Cl)C3C(Cl)C=CC3C1(Cl)C2(Cl)Cl (centres undefined) |  | 13.8 µM (active) |
| Clc1ccc(Cl)c(Cl)c1 | inactive |  |
| ClCCOCCCl | inactive |  |
| c1ccc2c(c1)oc1ccccc12 | inactive |  |
| Nc1ccc(Cc2ccc(N)cc2)cc1 | inactive |  |
| CN(C)C(=O)Nc1ccc(Cl)cc1 | inactive |  |
| ClC1=C(Cl)[C@]2(Cl)[C@H]3[C@H]([C@@H]4C=C[C@H]3C4)[C@@]1(Cl)C2(Cl)Cl |  | 11.6 µM (active) |
| O=C(O)C1C2CCC(O2)C1C(=O)O (centres undefined) |  | 28.7 µM (active) |

Read-out: urokinase plasminogen activator (uPA), PLAU (gene 5328)
Assay: BSK_KF3CT_uPA: BioMAP Diversity Plus: KF3CT Assay for urokinase plasminogen activator (uPA) Biomarker Activity (AID 2283075)
Conditions: primary human keratinocytes with fibroblasts; actives raise or lower the signal
Outline: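 ELISA readout of uPA, analyzed for signal gain or loss relative to DMSO, from a human primary keratinocyte–foreskin fibroblast co-culture measured 24 h after chemical treatment.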

| Structure (SMILES) | outcome | AC50 |
| --- | --- | --- |
| Clc1ccccc1Cl | inactive |  |
| O=Cc1ccco1 | inactive |  |
| Oc1ccc2ccc3cccc4ccc1c2c34 | inactive |  |
| Nc1ccc([N+](=O)[O-])cc1 | inactive |  |
| CC(C)(O)c1cnn2c(-c3ccc(F)c(-c4c(F)cccc4C#N)c3)cnc2n1 |  | 31.9 µM (active) |
| N#CC(Br)(Br)C(N)=O | inactive |  |
| CCCCOC(=O)c1ccccc1C(=O)OCc1ccccc1 | inactive |  |
| COP(=S)(OC)SCN1C(=O)c2ccccc2C1=O | inactive |  |
| C1=Cc2cccc3cccc1c23 | inactive |  |
| C[C@]12C=CC3=C4CCC(=O)C=C4CC[C@H]3[C@@H]1CC[C@@H]2O | inactive |  |
| CC(C)N(Cc1ccccc1)C(=O)C(C)(C)C | inactive |  |
| O=[N+]([O-])C(Br)(CO)CO |  | 36.8 µM (active) |
| O=C(Oc1ccc(Br)cc1)N1CCN2CCC1CC2 | inactive |  |
| CC(C)COC(=O)c1ccccc1C(=O)OCC(C)C | inactive |  |
| Cc1ccc(N)c(N)c1 | inactive |  |
| OCCCBr | inactive |  |
| CCN(CC)N=O | inactive |  |
| C[N+](C)(C)CC1CO1 (centres undefined) | inactive |  |
| Cc1cccc(N)c1N | inactive |  |
| COC(=O)c1ccccc1N | inactive |  |
| ClC1=C(Cl)C2(Cl)C3C(Cl)C=CC3C1(Cl)C2(Cl)Cl (centres undefined) |  | 31 µM (active) |
| Clc1ccc(Cl)c(Cl)c1 | inactive |  |
| ClCCOCCCl | inactive |  |
| c1ccc2c(c1)oc1ccccc12 | inactive |  |
| Nc1ccc(Cc2ccc(N)cc2)cc1 | inactive |  |
| CN(C)C(=O)Nc1ccc(Cl)cc1 | inactive |  |
| ClC1=C(Cl)[C@]2(Cl)[C@H]3[C@H]([C@@H]4C=C[C@H]3C4)[C@@]1(Cl)C2(Cl)Cl |  | 28.7 µM (active) |
| O=C(O)C1C2CCC(O2)C1C(=O)O (centres undefined) | inactive |  |
